Test results: PubChem BioAssay (Tox21)
“And” between values parts separate entries of the source, which are not always exact repeats. Equal values may be shown once. Results filed as inconclusive are left out. The source made the active and inactive calls. Unless noted, calls follow the shape of the dose curve; as a rule, active = well fitted curve in the direction sought with a large enough effect in the repeat runs; inconclusive = weak or mixed curves; inactive = no such curve, though single readings can be large; an effect the other way counts as inactive or inconclusive.

Tests used:
[1] = qHTS assay to identify small molecule antagonists of the glucocorticoid receptor (GR) signaling pathway - cell viability counter screen (AID 720693); also: nearly all actives have a fitted effect of over 55% in size; also: potency is read from the fitted curve at half-maximal effect
[2] = qHTS assay for identifying genotoxic compounds that show differential cytotoxicity against isogenic chicken DT40 cell lines with known DNA damage response pathways - wild type cell line (AID 743012); also: nearly all actives have a fitted effect of over 60% in size; also: potency is read from the fitted curve at half-maximal effect
Method in brief: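 300 wt DT40 cells/well; cpd (DMSO) pintool-transferred after ~0.5 h at 37 C/5% CO2; 40 h incubation; CellTiter-Glo added, 30 min RT; luminescence read.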

[3] = qHTS assay for identifying genotoxic compounds that show differential cytotoxicity against isogenic chicken DT40 cell lines with known DNA damage response pathways - Rev3 mutant cell line (AID 743014); also: nearly all actives have a fitted effect of over 55% in size; also: potency is read from the fitted curve at half-maximal effect
[4] = qHTS assay for identifying genotoxic compounds that show differential cytotoxicity against isogenic chicken DT40 cell lines with known DNA damage response pathways - Rad54/Ku70 mutant cell line (AID 743015); also: nearly all actives have a fitted effect of over 60% in size; also: potency is read from the fitted curve at half-maximal effect
[5] = qHTS assay to identify small molecule antagonists of the androgen receptor (AR) signaling pathway - cell viability counter screen (AID 743033; also: nearly all actives have a fitted effect of over 45% in size; also: potency is read from the fitted curve at half-maximal effect)
[6] = qHTS assay to identify small molecule antagonists of the androgen receptor (AR) signaling pathway using the MDA cell line - cell viability counter screen (AID 743041; also: nearly all actives have a fitted effect of over 45% in size; also: potency is read from the fitted curve at half-maximal effect)
Method in brief: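 In this qHTS counter assay, fluorescence intensity after CellTiter-Fluor addition indicated viability of MDA-kb2 AR-luc cells given compounds and R1881 for 16 h at 37C.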

[7] = molecular target: Androgen receptor (Homo sapiens) (UniProt P10275); experiment: qHTS assay to identify small molecule agonists of the androgen receptor (AR) signaling pathway (AID 743036; active = well fitted activation curve with a large enough effect in the signal ratio in the repeat runs, with a control signal flat, not every such curve was filed as active; the % refers to the signal ratio)
Method in brief: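 In this Tox21 qHTS, 2,000 HEK293 AR-bla cells per well were incubated with compounds for 16 h at 37C and 5% CO2. Fluorescence intensity was recorded 2 h after adding LiveBLAzer B/G FRET substrate at room temperature.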

[8] = molecular target: Androgen receptor (Homo sapiens) (UniProt P10275); experiment: qHTS assay to identify small molecule agonists of the androgen receptor (AR) signaling pathway using the MDA cell line (AID 743040; also: nearly all actives have a fitted effect of over 20% in size)
Method in brief: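 Cell-based luciferase reporter: MDA-kb2, MMTV promoter (AR + GR response elements). 16 h compound exposure at 37C; ONE-Glo, 30 min RT, luminescence.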

[9] = molecular target: Androgen receptor (Homo sapiens) (UniProt P10275); experiment: qHTS assay to identify small molecule antagonists of the androgen receptor (AR) signaling pathway using the MDA cell line (AID 743042; also: nearly all actives have a fitted effect of over 55% in size; also: potency is read from the fitted curve at half-maximal effect)
Method in brief: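 MDA-kb2 cells (human breast carcinoma, stably carrying an MMTV-luciferase reporter responsive to AR and GR) were plated at 3,000 cells/well and preincubated 5 hr at 37C, then given compound plus R1881 agonist for 16 h. ONE-Glo luminescence was read.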

[10] = molecular target: Androgen receptor (Homo sapiens) (UniProt P10275); experiment: qHTS assay to identify small molecule antagonists of the androgen receptor (AR) signaling pathway (AID 743035; active = well fitted inhibition curve with a large enough effect in the signal ratio in the repeat runs, not every such curve was filed as active; the % refers to the signal ratio; also: potency is read from the fitted curve at half-maximal effect)
Method in brief: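 In this cell-based reporter screen, compounds were tested in concentration series against R1881-activated HEK293 cells expressing beta-lactamase under UAS control; after 16 h at 37C, FRET substrate was added and fluorescence read 2 h later.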

Sequence of Androgen receptor (Homo sapiens) (P10275 whole entry, looked up): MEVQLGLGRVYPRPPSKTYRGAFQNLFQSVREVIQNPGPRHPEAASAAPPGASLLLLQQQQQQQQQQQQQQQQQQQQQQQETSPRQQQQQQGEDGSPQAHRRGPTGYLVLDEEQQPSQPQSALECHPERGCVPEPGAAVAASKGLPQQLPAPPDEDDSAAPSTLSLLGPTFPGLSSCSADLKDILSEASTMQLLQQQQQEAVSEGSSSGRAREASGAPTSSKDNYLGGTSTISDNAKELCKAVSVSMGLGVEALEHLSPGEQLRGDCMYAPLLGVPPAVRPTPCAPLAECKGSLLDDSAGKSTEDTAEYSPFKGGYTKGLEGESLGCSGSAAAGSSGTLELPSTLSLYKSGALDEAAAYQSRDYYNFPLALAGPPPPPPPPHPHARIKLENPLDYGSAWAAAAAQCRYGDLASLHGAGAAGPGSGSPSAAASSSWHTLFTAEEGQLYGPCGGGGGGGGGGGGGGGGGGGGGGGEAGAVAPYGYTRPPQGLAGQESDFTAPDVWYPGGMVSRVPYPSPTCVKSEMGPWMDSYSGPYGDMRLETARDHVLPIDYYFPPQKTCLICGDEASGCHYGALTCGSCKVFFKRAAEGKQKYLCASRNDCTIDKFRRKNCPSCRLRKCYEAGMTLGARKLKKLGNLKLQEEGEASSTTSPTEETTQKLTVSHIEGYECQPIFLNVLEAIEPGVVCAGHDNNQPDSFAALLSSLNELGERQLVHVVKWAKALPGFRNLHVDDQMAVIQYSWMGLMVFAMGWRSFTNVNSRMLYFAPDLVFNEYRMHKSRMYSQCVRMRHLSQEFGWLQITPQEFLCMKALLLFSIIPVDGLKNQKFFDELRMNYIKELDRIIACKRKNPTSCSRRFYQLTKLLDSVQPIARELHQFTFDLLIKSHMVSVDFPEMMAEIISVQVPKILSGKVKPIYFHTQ

Structure (SMILES)	Potency [1]	Potency [2]	Potency [3]	Potency [4]	Potency [5]	Potency [6]	outcome [7]	Potency [8]	Potency [9]	Potency [10]
C/C=C/C=N/NC(=O)c1ccncc1	inactive	inactive	inactive	inactive	inactive	inactive	–	–	–	–
CNC(=O)c1cc(Oc2ccc(NC(=O)Nc3ccc(Cl)c(C(F)(F)F)c3)cc2)ccn1	19 µM (active)	4.73 µM (active)	5.31 µM (active)	5.31 µM (active)	16.9 µM (active)	16.8 µM (active)	–	–	–	–
CN(Cc1cc(Br)cc(Br)c1N)C1CCCCC1	inactive	10.6 µM (active)	6.68 µM (active)	10.6 µM (active)	–	inactive	–	–	–	–
CCN(CC)CCCN(c1ccccc1)C1Cc2ccccc2C1	23.9 µM (active)	0.531 µM (active)	0.944 µM (active)	1.5 µM (active)	–	11.9 µM (active)	–	–	–	–
O=C1c2c(O)ccc([N+](=O)[O-])c2C(=O)c2c([N+](=O)[O-])ccc(O)c21	8.63 µM (active)	13.6 µM (active)	6.8 µM (active)	5.4 µM (active)	6.85 µM (active)	21.5 µM (active)	–	–	–	–
C=C(c1ccc(C(=O)O)cc1)c1cc2c(cc1C)C(C)(C)CCC2(C)C	13.4 µM (active)	inactive	77 µM (active)	68.6 µM (active)	inactive	inactive	–	–	–	–
CC(C)N=C(N)/N=C(\N)Nc1ccc(Cl)cc1	inactive	3.59 µM (active)	12.7 µM (active)	10.1 µM (active)	–	inactive	–	–	–	–
Cc1cccc(C)c1NC(=O)CN1CCN(CCCC(c2ccc(F)cc2)c2ccc(F)cc2)CC1	inactive	4.03 µM (active)	5.69 µM (active)	7.17 µM (active)	inactive	inactive	–	–	–	–
CCN(CC)CCOC(=O)C1(C2CCCCC2)CCCCC1	inactive	26.6 µM (active)	21.1 µM (active)	23.7 µM (active)	–	–	inactive	inactive	inactive	–
CCCCCCCC/C=C\CCCCCCCC(=O)N(C)CC(=O)O	49 µM (active)	21.7 µM (active)	–	27.3 µM (active)	–	–	–	–	–	–
CCCCCCCCCCCCOC(=O)c1cc(O)c(O)c(O)c1	27.4 µM (active) and 34.7 µM (active)	609 nM (active) and 386 nM (active)	384 nM (active) and 273 nM (active)	342 nM (active) and 217 nM (active)	54.9 µM (active)	54.5 µM (active)	–	–	–	–
CC(C(O)c1ccccc1)N(C)CCOC(c1ccccc1)c1ccccc1 (stereo unspecified)	inactive	5.31 µM (active)	8.41 µM (active)	9.44 µM (active)	–	26.6 µM (active)	–	–	–	–
C1CC(COCC2CO2)CCC1COCC1CO1 (stereo unspecified)	inactive	30.6 µM (active)	6.86 µM (active)	19.3 µM (active)	inactive	inactive	–	–	–	–
COC(=O)CC#N	inactive	inactive	inactive	inactive	inactive	inactive	–	–	–	–
Cc1occc1SSc1ccoc1C	inactive	19.3 µM (active)	19.3 µM (active)	15.4 µM (active)	inactive	inactive	–	–	–	–
CN(C)CCCN1c2ccccc2CCc2ccccc21	inactive	13.3 µM (active) and 8.63 µM (active)	23.7 µM (active) and 9.69 µM (active)	29.8 µM (active) and 9.69 µM (active)	–	inactive	–	–	–	–
CC(C)(c1cc(Br)c(OCCO)c(Br)c1)c1cc(Br)c(OCCO)c(Br)c1	38 µM (active)	7.52 µM (active)	13.4 µM (active)	16.8 µM (active)	–	–	inactive	inactive	42.3 µM (active)	17 µM (active)
c1ccc(Nc2cccc3ccccc23)cc1	44.2 µM (active)	69.5 µM (active)	61.9 µM (active) and 61.1 µM (active)	55.2 µM (active) and 61.1 µM (active)	–	inactive	–	–	–	–
COC(=O)NCCC[Si](OC)(OC)OC	inactive	61.1 µM (active)	68.6 µM (active)	–	inactive	inactive	–	–	–	–
CC(C)c1cccc(C(C)C)c1N1C(=O)c2ccc(O)cc2C1=O	43.6 µM (active)	8.63 µM (active)	7.7 µM (active)	8.63 µM (active)	38.9 µM (active)	inactive	–	–	–	–
C[C@@]12C(=O)OC(=O)[C@]1(C)C1CCC2O1	1.29 µM (active)	inactive	inactive	inactive	–	3.35 µM (active)	–	–	–	–
CCCCCCCCCCCCCCNCCO	inactive	11.9 µM (active)	21.1 µM (active)	11.9 µM (active)	inactive	inactive	–	–	–	–
CCc1cccc(C)c1	inactive	inactive	inactive	inactive	inactive	inactive	–	–	–	–
CCCCCCC(C)Nc1ccc(Nc2ccccc2)cc1 (stereo unspecified)	49 µM (active)	17.2 µM (active)	15.4 µM (active)	17.2 µM (active)	–	inactive	–	–	–	–
Clc1ccc(C(c2ccccc2Cl)C(Cl)Cl)cc1 (stereo unspecified)	inactive	23.7 µM (active)	29.8 µM (active) and 48.6 µM (active)	26.6 µM (active) and 43.3 µM (active)	inactive	inactive	–	–	–	–
